Data taken from the supplement of paper PMC6555819.

tested on: PXR homodimer (NR concentration 270 nM); assay: PBM binding z-score (relative to random genomic background probes); higher = stronger binding; sequences stand for … in GC…GCGATTGACAGCGTAGAATGAAGG
In short: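 The probes on custom Agilent 4×180K protein-binding microarrays were double-stranded, with 34-nt variable regions bearing direct-repeat seeds, single-nucleotide variants, half-site ablations and random human genomic background sequences. Incubation lasted 1 h with ligand-free nuclear receptor dimers in PBS pH 7.4, 2% milk, 0.02% Triton X-100, 1 mM DTT, 0.2 mg/mL BSA and 0.4 mg/ml salmon testes DNA. Antibodies against each partner (one per run) detected bound dimers, and fluorescence scans were regression-normalized. Binding z-scores take the random background probes as reference.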

Sequence | PBM binding z-score
TCTCGGAGGACAGGAAGGTCAGAGCTTTCCAGAG | -0.0214
ACTATTAGTTGACTTACGGCAACCGATACGACGC | -0.0464
CCGGACAGGTGAAAGGTAACTCAGTCTGGTACGC | 0.241
ATCGAAAGGTCGAAGTGAGTATAGAGAAAGGGAA | 0.245
ATATGTAGGTTATCGGCTCATTCAGTTTGCGCAT | 0.405
CCTTCTGGGCCACGAAAGGTCATTGATTCAGTGA | 1.61
CAAACTAGGTCAAGCTCAAAGTCGGTTTGTGCCA | -0.401
TTACCAAGGTGAAAGGTAGTTGATGCACGCCTTG | -0.0575
CCAACTGGGCCACGAAAGGTCATTGATTCAGTGA | 1.31
AGAATGAGGTTATACGTAGATCAGGCAAGAAAGT | 0.159
CAAACCAGGTCAAGGTCAAAGTCGGTTTGTGCCA | 2.63
TCATATAGGTAAACAGGTGAAAGTCCGTAAGTTA | 0.216
CGAACGAGAGCATGAGTTGATAGCAAATGCCGAT | -0.148
ACTTACGGGTCAACGAGGTTATGGCACGCGTATA | 2.74
ATCGACAGGTCGACGAGGTGAGTATACACCGTTT | -0.437
CAAACTAGGTCACAGAGGTCAAAGTCCGTGCGTA | 11.2
CCTACTGGGCCAAAGGTCAATGATTCCAATGCTC | 0.657
GCTGCTAGGTCAAATGATGGTCAGCTAAAGCTCG | -0.505
AGAATGAGTTTATACGTAGATCAGGGAAGAAAGT | 1.21
TGAATGAGGGTATAAGATCAGGGAACGTTGCAAA | 0.202
CCTCGGAGGACAACAGGAGGTCAGTGCTGCCAGA | 0.131
TAGCCTAGGTCAGATCGGGCCAGTATGCGCTATA | -0.704
